EBV LMP1 NFkB = inhibitors of Epstein-Barr LMP1-induced NF-kappaB reporter | AID 504558 | inhibition, % at 12.5 µM | LMP1-induced NF-kappaB luciferase reporter cells, luminescence | actives 0.69% (n = 350,000); in the data active = inhibition above about 41%; inconclusive = no clear call, values can overlap the other calls
Peg3 promoter = Peg3 promoter activity inhibition; inhibition, % at 20 µM; actives 1.7% (n = 360,000); HeLa PEG-Prom luciferase reporter, luminescence, overnight;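 active = inhibition of at least 50% at 20 µM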
TROY NFkB inh = inhibitors of TROY-dependent NF-kB signaling; Q293 LMP1-TROYcd NF-kB luciferase reporter, 4 h; inhibition, % at 10 µM; actives 0.98% (n = 360,000);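 active = compounds whose plate-normalised and pattern-corrected inhibition of the luciferase reporter signal at the single screening dose is 50% or more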
TWEAK-Fn14 inh = inhibitors of TWEAK-Fn14 interaction signaling. actives 2% (n = 360,000). inhibition, % at 10 µM. TWEAK-stimulated Fn14 reporter cells, luciferase luminescence, 8 h. AID 1159606; in the data active = inhibition above about 50%
TRPM1 prom inh = MITF TRPM1 promoter inhibition in SK-MEL-5 cells; AID 488899; SK-MEL-5 TRPM1 promoter luciferase, 24 h; inhibition, % at 12.5 µM; actives 0.83% (n = 330,000);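 active = mean inhibition across replicates of 60% or more, whatever share of single replicates reaches that level; inconclusive = some that reach 60%, reason not given; inactive = mean inhibition across replicates below 60%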
Shn3 inh set2 = reduces Shn3 3'UTR luciferase signal in osteoblasts | Clone20 osteoblast Shn3 3'UTR firefly luciferase, 24 h | inhibition, % at 12.5 µM | actives 0.52% (n = 360,000) | AID 588674;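 active = mean inhibition of at least 75% with every replicate also reaching 75%; inconclusive = mean inhibition at least 75% but some replicate below; inactive = mean inhibition below 75%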
Each line names hits and unclear results; the compound was inactive in the other large screens; ! = not confirmed by another sample. Only some compounds are listed: those with a hit (about 4.1% of all), similar ones and a draw of the others.

COc1cc2nc(NCC3CCCO3)n3nc(-c4cccnc4)nc3c2cc1OC (stereo not drawn)	Peg3 promoter 55
CC(=O)NC(c1ccco1)c1cc(Cl)c2cccnc2c1O (stereo not drawn)	none (no result: EBV LMP1 NFkB, TRPM1 prom inh)
COc1ccc(/C=C/C(=O)c2cc(F)ccc2OC(=O)c2ccccc2OC)cc1OC	Peg3 promoter 52, TROY NFkB inh 55, TWEAK-Fn14 inh 77
O=C(CC(c1ccccc1)c1ccccc1)Nc1ccc2c(c1)OCCO2	TWEAK-Fn14 inh 52
Cc1cccc(NC(=O)CSc2nnnn2-c2ccc3c(c2)OCCO3)n1	none
NS(=O)(=O)c1ccc(CCNC(=O)c2ccncc2)cc1	none
COc1ccc(-n2c(=S)[nH]c3cc(C(=O)NCc4ccco4)ccc3c2=O)cc1OC	none
CCn1c2ccccc2c2cc(/C=N/NC(=O)c3ccc(O)cc3)ccc21	EBV LMP1 NFkB 84.3
Cc1ccc(S(=O)(=O)N(C)CC(=O)Nc2cccnc2)cc1	none
Cc1[nH]c2ccccc2c1C(=O)C(=O)N1CCN(c2cccc(Cl)c2)CC1	none
CCc1ccc(NC(=O)C2CCN(C(=O)N3CCOc4ccccc43)CC2)cc1	none (no result: TRPM1 prom inh)
Cc1cccc(NC(=O)C2Cc3ccccc3O/C2=N\O)c1 (stereo not drawn)	none
O=C(CCN1C(=O)[C@@H]2Cc3ccccc3CN2C1=O)N[C@H](Cc1ccccc1)C(=O)O	none
Cc1ccc(C(=O)Nc2nc(C(N)Cc3ccc(C(F)(F)F)cc3)cs2)cc1 (stereo not drawn)	Peg3 promoter 96 (no result: EBV LMP1 NFkB, TRPM1 prom inh)
CC(=NNC(=S)Nc1ccccc1Cl)c1ccccn1	EBV LMP1 NFkB 57, Shn3 inh set2 90
COc1ccccc1CNc1nc(NC(C)C)nc2cc(-c3ccccc3)sc12	Peg3 promoter 75 (no result: EBV LMP1 NFkB, TRPM1 prom inh)
C(=Cc1nc2ccccc2o1)c1ccc2c(c1)OCO2	EBV LMP1 NFkB 45, TROY NFkB inh 58, TWEAK-Fn14 inh 86 (no result: TRPM1 prom inh)
CCc1cnc(Nc2nc(C(N)Cc3ccc(Cl)cc3)cs2)nc1 (stereo not drawn)	none (no result: EBV LMP1 NFkB, TRPM1 prom inh)
Cc1cc(C)nc(NC(=O)CN2C(=O)c3ccccc3S2(=O)=O)n1	none
COC(=O)c1[nH]c2ccc(C)cc2c1NC(=O)C(C)N1CCN(C2CCCCC2)CC1 (stereo not drawn)	none (no result: TROY NFkB inh)
COc1cc(F)ccc1-c1csc(C(NC(C)=O)c2ccccc2)n1 (stereo not drawn)	none (no result: EBV LMP1 NFkB, TRPM1 prom inh)
Cc1cc(C(=O)N/N=C/c2cccc([N+](=O)[O-])c2)c(C)n1-c1ccccc1	none
C/C(=C(/NC(=O)c1ccccc1)C(=O)O)c1ccco1	TWEAK-Fn14 inh 87
CCN1C(=O)CCN(C2CCCC2)c2nc(Nc3ccc(C(=O)NC4CCN(C)CC4)cc3OC)ncc21	Peg3 promoter 66, TRPM1 prom inh 76
O=C(O)c1ccccc1C(=O)Nc1ccc(Oc2cccc3ccccc23)cc1	TROY NFkB inh 71, TWEAK-Fn14 inh 88, TRPM1 prom inh 73
CCOc1ccc(N2C(=O)CC(NCCc3ccc(S(N)(=O)=O)cc3)C2=O)cc1 (stereo not drawn)	TWEAK-Fn14 inh 108.2 (no result: TROY NFkB inh)
Cc1ccccc1NC(=O)c1ccc(F)c(S(=O)(=O)N2CCN(c3ccccn3)CC2)c1	none
Cc1csc(=O)n1CC(=O)OCC(=O)Nc1cc(Cl)ccc1[N+](=O)[O-]	none
CCNC(=S)N1CCN(c2ccc([N+](=O)[O-])cc2)CC1	none
COc1ccc(NC(=O)CSc2ccc3ccccc3c2)cc1S(=O)(=O)N1CCCCC1	TWEAK-Fn14 inh 58.5
Cc1ccc(C)c(CNC(=O)Nc2ccccc2)c1	none
Cc1ccc2nc(-c3cccc(S(=O)(=O)N4CC(C)OC(C)C4)c3)cn2c1 (stereo not drawn)	none
COc1c(-c2ccc(O)cc2)oc2cc(O)cc(O)c2c1=O	none
CN(C)c1ncnc2c1C(c1ccccc1)C(C)(C)O2 (stereo not drawn)	Shn3 inh set2 96
Fc1cc(F)c(F)c(SCCc2ccncc2)c1F	Shn3 inh set2 87
Cc1cc(C)c(OCC(=O)Nc2cccc(NC(=O)c3ccco3)c2)c(Br)c1	TWEAK-Fn14 inh 56
C#CCN(CC=C)C(=O)c1ccc2nc(C3CCCCC3)oc2c1	none
CC1CCC(C(C)C)C(OC(=O)Cn2c(-c3ccc(Cl)cc3)[n+](C)c3ccccc32)C1 (stereo not drawn)	Peg3 promoter 75.6, TWEAK-Fn14 inh 59.2, TRPM1 prom inh 89.5
CCOC(=O)c1c[nH]c(=S)n(-c2ccccc2)c1=O	none
CCOC(=O)c1c(NC(=O)CSc2nnc(-c3c[nH]c4ccccc34)n2CCOC)sc2c1CCCCC2	TWEAK-Fn14 inh 53 (no result: TRPM1 prom inh)
COc1cc(-c2cc(C(=O)Nc3ccccc3N3CCOCC3)c3ccccc3n2)cc(OC)c1OC	none
CCc1ccc(-n2c(=S)sc3c(=O)n(-c4ccccc4C)c(SCC(=O)O)nc32)cc1	none
COc1ccc2oc(=O)c(-c3csc(Nc4ccc(O)cc4)n3)cc2c1	TWEAK-Fn14 inh 68
Cc1ccsc1CN(C)c1ncnc2ccc(-c3ccoc3)cc12	TWEAK-Fn14 inh 68 (no result: EBV LMP1 NFkB, TRPM1 prom inh)
COC(=O)COc1ccc(-c2nccc(-c3ccc(Br)cc3)n2)cc1	none
O=C(NCC1CCN(C(=O)c2c(F)c(F)c(F)c(F)c2F)CC1)c1c(F)c(F)c(F)c(F)c1F	none
O=C(COc1cccc(NC(=O)c2cccc([N+](=O)[O-])c2)c1)c1ccc(Br)cc1	Peg3 promoter 50, TWEAK-Fn14 inh 71
CCOc1ccc(N2C(=O)C3C4C=CC([C@H]5CC45)[C@@H]3C2=O)cc1 (stereo partly drawn)	none
COc1ccc(NC(=O)CCS(=O)(=O)c2ccc3c(c2)CCCN3C(C)=O)cc1Cl	none
Cc1cccc(CCNS(=O)(=O)c2ccc3c(c2)CCN3C(=O)CCC(=O)O)c1	none
Cc1[nH]c(C)c(S(=O)(=O)Nc2ccc(OC(F)(F)F)cc2)c1C(=O)N1CCCCC1	none
Cc1cc(C)n2nc(NCc3cccc(Br)c3)nc2n1	TROY NFkB inh 80
COC(=O)c1nn(-c2ccc(-c3ccccc3)cc2)cc1O	TWEAK-Fn14 inh 80.8, TRPM1 prom inh 73.1
COCCCN=Cc1c(-c2ccccc2)[nH]n(-c2nc3ccccc3s2)c1=O	none
CCN(CC)C(=O)CSc1n[nH]c(=O)n1CCc1ccccc1	none
Cc1cc(N=Cc2c(O)ccc3cc(Br)ccc23)no1	EBV LMP1 NFkB 56
C[C@@H](C(=O)N[C@@H](Cc1c[nH]c2ccccc12)C(=O)O)n1nnc2ccccc2c1=O	TWEAK-Fn14 inh 72
c1ccc(-c2csc(Nc3ccc4c(c3)OCCO4)n2)cc1	TROY NFkB inh 58
Cc1c(C(C)C)c(=O)n(-c2ccc(S(=O)(=O)NC3CCCCC3)cc2)n1C	Shn3 inh set2 88.0
Cc1ccc(S(=O)(=O)N2CCOCC2)cc1NC(=O)c1cc(-c2ccccn2)nc2ccccc12	Peg3 promoter 90.4
CCCCN(C)C(=O)C1CCN(Cc2cccc(OCc3ccccc3)c2)CC1	none
COc1ccc(-c2c(NC(=O)c3ccco3)oc3c(C)cccc3c2=O)cc1OC	none
